The whole screen tested about 340,000 compounds, of which about 4,500 (1.3%) were called active. About 5% were inconclusive and are not listed. The entries come from a sample that favours actives as a whole. Unmarked numbers belong to inactive results. Calls follow the shape of the dose curve; as a rule, active = well fitted inhibition curve with a large enough effect; inconclusive = small, poorly fitted or top-dose-only effect, or another doubt; inactive = no such curve, though single readings can be large or run the other way.
Each compound was assayed against DNA polymerase beta (Homo sapiens) (UniProt P06746) (assay: qHTS Assay for Inhibitors of DNA Polymerase Beta). Settings: Pol beta primer extension/strand displacement, fluorescence kinetic; series mostly up to 114 µM; activity change, negative = inhibition: at the top concentration.
Method in brief: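 Enzyme-only controls used 10 nM Pol beta; buffer lacking enzyme served as negative control. Compound preincubated 15 min, then 50 nM substrate added; 0 and 10 min reads at room temperature.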
% is scaled to controls: 0 for no effect and ±100 for the full control effect; potency is read from the fitted curve at half-maximal effect.

SMILES	activity change, negative = inhibition [%]	Potency
O=C(N/N=C/c1ccco1)c1ccc(C(=O)N/N=C/c2ccco2)o1	–	17.8 µM (active)
O=C(CCCN1C(=O)/C(=C/c2ccco2)SC1=S)Nc1ccccc1	–	12.6 µM (active)
Cc1ccc(OC(=O)CCC(=O)Nc2ccc(Br)cc2)cc1	5.33	–
CCCCCOc1ccc(/C=C/C(=O)NCCc2nc3ccccc3[nH]2)cc1OC	–	15.8 µM (active)
O=C(Cc1c(F)cccc1Cl)Nc1ccc(-n2cnnn2)cc1	0.175	–
COc1cccc(N2CCN(C(=O)CCCCCn3c(=O)[nH]c4ccccc4c3=O)CC2)c1	27.1	–
CCOc1ccc(-n2c(O)c(/C=N/Nc3nc(C)cc(C)n3)c3ccccc3c2=O)cc1	-19.5	–
CSc1ccccc1NC(=O)CCS(=O)(=O)c1nc(-c2cccs2)cc(C(F)(F)F)n1	-1.2	–
CC1CCC2(CC1)N=C(c1ccccc1)C(=O)N2CC(=O)Nc1ccc(F)c(Cl)c1 (stereo not drawn)	8.62	–
NC(=O)c1c(NC(=O)CSc2nnc(-c3ccco3)n2N)sc2c1CCCC2	–	39.8 µM (active)
Cc1cccc(NC(=O)NC2(C)CCS(=O)(=O)C2)c1 (stereo not drawn)	22.6	–
CCc1nnc(NS(=O)(=O)c2ccc(NC(=S)NC(=O)/C=C/c3cccs3)cc2)s1	–	89.1 µM (active)
COc1cc(/C=N/NC(=O)CNC(=O)c2ccncc2)ccc1OC(C)=O	-0.998	–
COc1cccc(-c2nnc3n(CCc4ccccc4)c(=O)c4ccccc4n23)c1O	2.27	–
Cc1cccc(N2CCN(S(=O)(=O)c3ccc(-c4cc(C)no4)s3)CC2C)c1 (stereo not drawn)	0.87	–
Cc1ccccc1-c1nc(CS(=O)(=O)CC(=O)Nc2cc(Cl)cc(Cl)c2)c(C)o1	0.293	–
Cc1cccc(NC(c2cccc(F)c2)c2ccc3ccc(C)nc3c2O)n1 (stereo not drawn)	-16.3	–
CCC1=C/C(=C\c2ccc3c(c2)OCO3)C(=O)S1	–	14.1 µM (active)
CCOC(=O)c1ccc(NC(=O)CNC(=O)c2ccco2)cc1	–	56.2 µM (active)
O=C(Nc1nnc(Cc2ccc(Cl)cc2)s1)c1cccnc1	–	22.4 µM (active)
Cc1nn(Cc2ccccc2)c(Cl)c1C(=O)OC1CCOC1=O (stereo not drawn)	-0.814	–
COc1cccc(C(=O)Nc2ccc(-c3cc(C(F)(F)F)nn3-c3ccccc3)cc2)c1	10.5	–
CCOc1ccc2[nH]c(=O)c(CN(CCCO)S(=O)(=O)c3ccc(F)cc3)cc2c1	8.93	–
O=c1c2ccccc2c(-c2ccc(Br)cc2)nn1Cc1ccccc1	1.64	–
CC(C)c1ccc(C(=O)OC2CCOC2=O)cc1 (stereo not drawn)	–	20 µM (active)

SMILES	activity change, negative = inhibition [%]	Potency
C/C(=N\NC(=O)Cc1ccc(Cl)cc1)c1ccccn1	18.3	–
Cc1cccc(C(=O)N2c3nc(-c4ccco4)nn3C3(CCCCC3)[C@@H]3CCCC[C@@H]32)c1	13.2	–
O=C(CC1N=C2c3ccccc3N=C(SCc3cccc(Cl)c3)N2C1=O)NCc1ccc2c(c1)OCO2 (stereo not drawn)	1.32	–
CC(=O)c1sc2nc(SCC(=O)N3CCCCC3)[nH]c(=O)c2c1C	-27	–
Cc1ccc(C)c(NC(=O)CSC2=Nc3ccccc3N=C(c3ccc(F)cc3)C2)c1	19.4	–
CCCOc1ccc(C2c3c(-c4ccccc4O)n[nH]c3C(=O)N2Cc2cccnc2)cc1 (stereo not drawn)	-3.35	–
CCc1ccc(N(CC)C(=O)CCn2cnc3onc(-c4ccc(F)cc4)c3c2=O)cc1	11.9	–
CCC(Sc1nnc(-c2ccc(OC)cc2)c(-c2ccc(OC)cc2)n1)C(=O)NC1CCCCC1 (stereo not drawn)	1.49	–
COc1ccccc1-c1ccnc2[nH]n(-c3ccccc3)c(=O)c12	-9.8	–
O=C(O)c1ccc(Nc2nc(-c3ccccc3)c3cc(Br)ccc3n2)cc1	29.2	–
CCOc1ccc(-n2c(O)c(/C=N/c3ccnn3Cc3ccncc3)c3ccccc3c2=O)cc1	11.5	–
COCCCn1c(SCC(=O)NC2CCCC2)nnc1-c1ccccc1	56.4	–
Cc1cc2c(cc3c(SCc4cccc(Cl)c4)nnc(C)n32)o1	2.13	–
Cc1cccc(N2CCN(C(=O)c3cccc(S(=O)(=O)N4CCc5ccccc5C4)c3)CC2C)c1 (stereo not drawn)	2.53	–
COc1ccc(C)cc1NC(=O)CCc1c(C)nn(-c2ccc(N3CCOCC3)nn2)c1C	0.568	–
O=C1CSC(=S)N1c1ccc(O)cc1	10.1	–
COc1cccc(C(c2c(O)cc(C)n(Cc3ccco3)c2=O)N2CCN(c3ccccc3)CC2)c1 (stereo not drawn)	1.76	–
CCOC(=O)c1c(C)[nH]c(CCC(=O)NCCCN2CCN(c3cccc(Cl)c3)CC2)c1C	-26.9	–
Brc1ccc2c(c1)NC(c1cccnc1)=NC(c1ccccc1)=N2	19.1	–
CCCn1ccc2c(OCC(=O)NCc3ccc(F)cc3)cccc2c1=O	-9.24	–
Cc1cccc(N2CCN(C(=O)CCSCc3ccccc3F)CC2)c1C	-1.73	–
O=C(CSc1nnc2scc(-c3ccc(F)cc3)n12)NCc1ccco1	11.6	–
CCOC(=O)C1CCN(c2csc3ccc(C)cc3c2=O)CC1	38.3	–
O=C(CCN1C(=O)/C(=C/c2cccs2)SC1=S)NNC(=O)c1cccc(O)c1	-8.72	–
CN=C1S/C(=C\c2ccc(Sc3ccc(Cl)cc3)o2)C(=O)N1C	-12.7	–

SMILES	activity change, negative = inhibition [%]	Potency
COc1ccc(-c2nc3c(c(SCC(=O)Nc4ccc(C(=O)O)cc4)n2)Cc2ccccc2O3)cc1	–	2.24 µM (active)
CCCCn1c(CNC(=O)C23CC4CC(CC(C4)C2)C3)nnc1SCC(=O)Nc1ccc(C)cc1	-23.9	–
Cc1ccc(-c2nc3cccc(C)n3c2Nc2ccc3c(c2)OCCO3)cc1	26.9	–
Cc1ccc(C(=O)NC(C)c2ccccc2)cc1Br (stereo not drawn)	-3.8	–
Cc1ccc(S(=O)(=O)c2nc(-c3cccs3)oc2N2CCCCC2)cc1	2.94	–
CCS(=O)(=O)C1=NSC2=NC(=O)/C(=C\c3cc(C)n(-c4cccc(OC)c4)c3C)C(=N)N21	-1.06	–
Cc1nonc1C(=O)N/N=C/c1ccc(O)cc1	-11.3	–
NNC(=O)C1CCCn2c1nc1sc3c(c1c2=O)CCCC3 (stereo not drawn)	2.75	–
Cc1ccc(/C=C(\C#N)C(=O)Nc2cc(C)ccc2C)cc1	0.467	–
COCCCNc1nc2c(-c3cccc(C)c3)nnn2c2ccc(Cl)cc12	–	35.5 µM (active)
O=S(=O)(NCC(c1ccccc1)N1CCc2ccccc21)c1ccccc1 (stereo not drawn)	24.4	–
Cc1ccccc1N1CC(C(=O)Nc2nnc(SCCC3OCCO3)s2)CC1=O (stereo not drawn)	–	14.1 µM (active)
COc1ccc(C2Sc3ccccc3NC3=C2C(=O)c2ccccc23)c(OC)c1OC (stereo not drawn)	-10.1	–
CCC(=O)Nc1ccc2nn(-c3ccc(F)cc3)nc2c1	21.1	–
COc1ccc(-c2cccc(NS(=O)(=O)c3cc(C)c(OC)c(C)c3C)c2)nn1	10.4	–
O=C(O)CCC(=O)N(Cc1cccs1)Cc1cccs1	–	44.7 µM (active)
Cn1cc(S(=O)(=O)N2CCCCCC2)cc1C(=O)N1CCN(c2ccc(F)cc2)CC1	3.17	–
COc1ccc(CNC(=O)c2ccc(NC(=O)N3CC4CCCN4c4ccccc43)cc2)cc1 (stereo not drawn)	1.31	–
Cc1ccc(-n2ncc3c(NCCCn4ccnc4)ncnc32)cc1Cl	0.21	–
COC(=O)c1sc2ncccc2c1-n1c(C)ccc1C	14.6	–
COc1cccc(/C=N/Nc2ccc(Cl)nn2)c1	-1.22	–
COc1cccc(OCc2cc(/C=N/NC(=O)c3nc(Cl)c(Cl)c(N)c3Cl)ccc2OC)c1	6.43	–
CCOc1ccccc1NC(=O)CN1CCCN(Cc2cccc(Cl)c2)S1(=O)=O	1.06	–
Cc1cc(C)cc(NS(=O)(=O)c2ccc3[nH]cc(C(=O)N4CCCCC4)c(=O)c3c2)c1	-3.39	–
Cc1c(Cl)cnc(NC(=O)COC(=O)c2ccc(S(=O)(=O)NCc3ccco3)cc2)c1Cl	–	31.6 µM (active)

SMILES	activity change, negative = inhibition [%]	Potency
O=C(Cc1ccc(F)cc1)N/N=C/c1ccc2c(c1)OCO2	90.3	–
COc1ccc(-c2noc(-c3ccc(N4CCN(c5ccccc5)CC4)c([N+](=O)[O-])c3)n2)cc1OC	–	89.1 µM (active)
COc1ccc(NC(=O)c2ccco2)cc1NC(=O)COc1ccc(C)c(C)c1	–	11.2 µM (active)
N#Cc1ccsc1NC(=O)CN1CCCCC1	15.9	–
COc1ccc(/C=N\NC(=O)c2sc(N)nc2C)cc1OC	–	17.8 µM (active)
Cc1ccccc1-c1nnc(SCC(=O)NCc2ccc3c(c2)OCO3)n1C	25	–
O=C(CSc1nc2ccccc2c(=O)[nH]1)Nc1nc(-c2ccc(Br)cc2)cs1	–	4.47 µM (active)
Cc1ccc(C)c(N2CCN(C(c3ccccc3)c3nnc(-c4ccccc4)o3)CC2)c1 (stereo not drawn)	2.47	–
COC(=O)c1ccc(COc2ccc(/C=C/C(=O)c3ccc(OC)c(CSCC(=O)O)c3)cc2OC)cc1	–	31.6 µM (active)
CCn1c(C)c(C)c2cc(C(=O)NCCc3cc(OC)ccc3OC)ccc21	-1.85	–
O=C(O)c1cc(Cl)c(Cl)cc1C(=O)Nc1cccc2ncccc12	-0.55	–
Cc1ccccc1NC(=O)Cn1cc(C(=O)c2cccs2)c2ccccc21	-21.9	–
O=C(/C=C/c1ccccc1)N1CCN(Cc2cc(=O)n3nc(-c4ccccc4F)sc3n2)CC1	5.97	–
CCCCNC(=O)C1CCCN(c2nnc(C)c3c(C)n(-c4ccc(Cl)cc4)nc23)C1 (stereo not drawn)	37	–
O=C(CSc1nccn1C1CCCC1)Nc1cc(C(F)(F)F)ccc1Cl	6.31	–
CCOc1ccc(NC(=O)c2ncoc2-c2ccco2)cc1	-4.76	–
Cn1ccc2cc(S(=O)(=O)N3CCCC(C(=O)NCc4ccccc4F)C3)ccc21 (stereo not drawn)	9.68	–
O=C(O)c1ccc2c(c1)C(=O)N(NC(=O)c1ccc(O)cc1)C2=O	11.7	–
COc1ccc(S(=O)(=O)/N=C2\C=C(NS(=O)(=O)c3ccccc3)C(=O)c3ccccc32)cc1	–	79.4 µM (active)
CCc1cccc(C)c1NC(=O)CSc1nnc(-c2ccco2)n1N	0.0582	–
Cc1cccc(C(=O)NCCc2nc3ccccc3n2Cc2ccccc2Cl)c1	6.4	–
O=C(NC1CCCCC1)C1CCCN(S(=O)(=O)c2ccc(Br)s2)C1 (stereo not drawn)	38	–
Cc1cccc(Cn2c(CN3CCC(C(=O)NCc4ccccc4Cl)CC3)cc3ccccc32)c1	-1.55	–

— PubChem BioAssay AID485314 (National Center for Advancing Translational Sciences (NCATS), 2010)
